Measurements from paper PMC4336329 (PLoS ONE, 2015).
Among all 310,000 compounds or so, about 14,000 (4.5%) showed an effect of 50% or more. Effects have a minus sign here. This is one part of a sample in which strong results are shown more often than they occur.

These compounds were tested against human ether-à-go-go-related gene (hERG) potassium channel (human, UniProt Q12809) (assay: primary screen, population patch clamp on CHO cells stably expressing hERG; higher = less effect of the substance).
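Further: peak tail current of the secondary pulse compared with the same well before compound.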

Sequence of human ether-à-go-go-related gene (hERG) potassium channel (Q12809 whole entry, looked up): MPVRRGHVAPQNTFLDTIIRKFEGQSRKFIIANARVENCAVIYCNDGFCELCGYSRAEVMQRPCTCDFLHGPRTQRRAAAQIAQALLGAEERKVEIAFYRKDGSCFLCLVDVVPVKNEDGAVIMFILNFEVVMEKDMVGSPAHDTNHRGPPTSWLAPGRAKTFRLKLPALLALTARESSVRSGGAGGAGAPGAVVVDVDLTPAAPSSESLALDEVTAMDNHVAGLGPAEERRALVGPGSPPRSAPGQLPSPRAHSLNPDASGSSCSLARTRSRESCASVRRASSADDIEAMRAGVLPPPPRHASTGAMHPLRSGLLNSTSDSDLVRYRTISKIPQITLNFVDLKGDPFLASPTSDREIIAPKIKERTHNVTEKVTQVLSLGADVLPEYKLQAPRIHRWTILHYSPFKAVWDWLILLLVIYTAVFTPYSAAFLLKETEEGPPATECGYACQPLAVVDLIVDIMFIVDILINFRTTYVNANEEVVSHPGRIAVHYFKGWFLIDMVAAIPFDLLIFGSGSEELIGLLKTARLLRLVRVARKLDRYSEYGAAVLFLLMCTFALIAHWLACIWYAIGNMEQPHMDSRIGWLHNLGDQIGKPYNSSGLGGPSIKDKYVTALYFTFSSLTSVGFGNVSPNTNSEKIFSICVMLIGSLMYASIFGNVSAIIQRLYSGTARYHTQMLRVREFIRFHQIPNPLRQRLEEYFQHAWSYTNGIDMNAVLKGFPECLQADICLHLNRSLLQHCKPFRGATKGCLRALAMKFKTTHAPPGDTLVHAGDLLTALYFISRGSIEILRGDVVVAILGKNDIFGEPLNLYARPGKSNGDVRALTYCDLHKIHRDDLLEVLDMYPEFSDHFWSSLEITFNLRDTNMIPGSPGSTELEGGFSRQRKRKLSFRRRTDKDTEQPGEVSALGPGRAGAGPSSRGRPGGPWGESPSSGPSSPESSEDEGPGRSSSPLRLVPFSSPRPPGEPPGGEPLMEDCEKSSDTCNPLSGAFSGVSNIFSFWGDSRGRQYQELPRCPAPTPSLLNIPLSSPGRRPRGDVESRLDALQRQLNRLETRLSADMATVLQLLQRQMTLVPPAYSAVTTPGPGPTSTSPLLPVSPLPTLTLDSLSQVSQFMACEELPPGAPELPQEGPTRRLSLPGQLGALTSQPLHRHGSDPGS

Structure (SMILES)	hERG current change (%, negative = inhibition) at 10uM [%]
Cc1ccc(-c2noc(CCC(=O)NCc3ccccc3CN3CCOCC3)n2)cc1	-36.5
O=S(=O)(c1ccc(Cl)cc1)N1CCN2CCCC2C1 (stereo not shown)	-6.01
NS(=O)(=O)c1ccc(CCNC(=O)c2cc(-c3ccco3)nc3ccccc23)cc1	-58.3
O=C(NCc1ccccc1CN1CCCC1)c1cc2cc(Cl)ccc2o1	-74.6
CC(=O)Oc1ccc(/C=N/NC(=O)CCSc2ccccc2)cc1	-8.83
COc1ccc(C2C(C#N)=C(N)Oc3n[nH]c(C)c32)cc1Cn1cc([N+](=O)[O-])cn1 (stereo not shown)	-14
O=C(COc1ccccc1)Nc1nc2c(s1)CCCC2	-20.3
OCCC1CN(Cc2nc(-c3ccccc3)cs2)CCN1CCc1ccccc1 (stereo not shown)	-77.8
Cc1cc(-n2nc(C)cc2C)n2ncc(-c3ccccc3)c2n1	16.2
O=C(c1ccco1)N(Cc1cccc(F)c1)C1CCS(=O)(=O)C1 (stereo not shown)	-5.78
CCC(=O)Nc1ccc(N2CCOCC2)c(S(=O)(=O)Nc2ccc(Cl)cc2)c1	-25.2
COc1ccc(/C=N/NC(=O)c2ccn[nH]2)cc1CN1CCOCC1	-14.8
Oc1ccc(CNCC2COc3ccccc3O2)cc1 (stereo not shown)	4.89
OCCC1CN(Cc2nc(-c3ccccc3)cs2)CCN1Cc1ccc(F)cc1 (stereo not shown)	-69.8
O=c1[nH]c(O)c(C=Nc2ccccc2Oc2ccccc2)c(=O)[nH]1	15.9
CC(C)Cn1c(N)c(C(=O)COC(=O)c2cc(-c3ccccc3)nc3ccccc23)c(=O)n(C)c1=O	-8.18
CSc1ccccc1C(=O)N1CCCC(CNC(=O)c2ccc(F)cc2)C1 (stereo not shown)	15.3
OC(CNCc1ccc(F)cc1)(c1ccc(F)cc1)c1ccc(F)cc1	-33.7
CC(C)C(=O)N1CCN(c2ccccc2NC(=O)c2ccc(C#N)cc2F)CC1	-72.2
COc1ccc(OC)c(S(=O)(=O)N2CCCC(C(=O)NCc3ccco3)C2)c1 (stereo not shown)	-5.29
CCOc1cccc(-c2nn3c(-c4ccco4)nnc3s2)c1	-49.4
COc1ccc2c(c1)c(=O)cc(-c1ccccc1)n2C	0.0751
N/C(=N\OC(=O)CCCc1ccccc1)c1cccc([N+](=O)[O-])c1	-3.9

Structure (SMILES)	hERG current change (%, negative = inhibition) at 10uM [%]
NC(=O)COC(=O)c1c2c(nc3ccccc13)CCC2	9.85
O=C(c1cc(F)ccc1F)C1CCCN(Cc2ccc3nonc3c2)C1 (stereo not shown)	-12
Cc1ccc(NC(=O)C(c2ccccc2)N2CCN(CC(=O)NC3CC3)CC2)cc1 (stereo not shown)	-18.1
O=C(CN1CCC(n2cnc3cc(F)ccc32)CC1)Nc1ccccc1Br	-87.8
Cn1c(N2CCC(C(N)=O)CC2)nc2c1c(=O)n(Cc1ccc(Cl)cc1)c(=O)n2C	-58.5
CCN(CC)S(=O)(=O)c1ccc2c(c1)nc(SCC(=O)N1CCOCC1)n2-c1ccccc1OC	-31.1
O=C(c1ccc(Cl)c(S(=O)(=O)N2CCOCC2)c1)N(Cc1nnc(-c2ccccc2Cl)o1)C1CC1	-58.9
CC(Sc1nnc(C2CC2)n1C1CC1)C(=O)Nc1ccccc1C#N (stereo not shown)	-10
Cc1ccc(-c2cccc(CN3CCN(C4CCN(C(C)C)CC4)C(CCO)C3)c2)o1 (stereo not shown)	-59.4
CCOC(=O)/C(C#N)=C/c1ccc(OC(=O)c2ccccn2)cc1	-5.99
COc1cccc(C(=O)N2CCN(C3CCCCC3)CC2)c1.O=C(O)C(=O)O	-13.5
O=C(O)c1ccc(N/N=C/c2ccc(-c3cccc(Cl)c3)o2)cc1	8.51
C[C@@]12C(=O)N(c3ccc(C(F)(F)F)cc3)C(=O)N1[C@@H]1c3ccccc3OC[C@@H]1[C@H]2c1ccccc1	20
Cc1ccc(CCNC(=O)C23CN(Cc4ccccc4)CC2C(c2ccc([N+](=O)[O-])cc2)=NO3)cc1 (stereo not shown)	-24
CCCCn1c(O)c(C(CC)=NCc2ccco2)c(=O)[nH]c1=O	-35.4
CCCCOC(=O)C(C)Sc1n[nH]c(=O)[nH]c1=O (stereo not shown)	-5.93
CN1C[C@@H]2C(c3ccccc3)C3(c4ccccc4)CC2(C3)[C@H]1c1ccccc1 (stereo partly shown)	-25.7
O=C(Nc1ccccc1OC(F)F)c1oc2ccccc2c1COc1ccccc1	0.283
CCC(C)NC(=O)c1cn(CCOC)c(=O)c2c1c1ccccc1n2C (stereo not shown)	20.4
COc1cc(/C=N/NC(=O)c2ccncc2)ccc1OC(=O)c1ccccc1Cl	-50.8
COc1ccc(C(=O)NCc2nnc(SCC(=O)c3ccccc3)n2C)cc1OC	-18.2
O=C(CN(Cc1ccc(Br)cc1)S(=O)(=O)c1ccccc1)NCC1CCCO1 (stereo not shown)	-6.72
CCN(CC)S(=O)(=O)c1ccc(OC)c(NC(=O)Cn2cnc3c2c(=O)n(C)c(=O)n3C)c1	-41.3
